# D2 ag-1 = agonists of human D2 dopamine receptor. P14416. activation, % at 2 µM. 340,000 tested, 0.53% active. HEK293 T-REx D2 cells, calcium flux agonist mode;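 active means activation over 3 SD above normal in the single-dose calcium agonist read, cut at about 30% in these data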; further: 0% is about no effect
# Target sequence (P14416 whole entry, looked up): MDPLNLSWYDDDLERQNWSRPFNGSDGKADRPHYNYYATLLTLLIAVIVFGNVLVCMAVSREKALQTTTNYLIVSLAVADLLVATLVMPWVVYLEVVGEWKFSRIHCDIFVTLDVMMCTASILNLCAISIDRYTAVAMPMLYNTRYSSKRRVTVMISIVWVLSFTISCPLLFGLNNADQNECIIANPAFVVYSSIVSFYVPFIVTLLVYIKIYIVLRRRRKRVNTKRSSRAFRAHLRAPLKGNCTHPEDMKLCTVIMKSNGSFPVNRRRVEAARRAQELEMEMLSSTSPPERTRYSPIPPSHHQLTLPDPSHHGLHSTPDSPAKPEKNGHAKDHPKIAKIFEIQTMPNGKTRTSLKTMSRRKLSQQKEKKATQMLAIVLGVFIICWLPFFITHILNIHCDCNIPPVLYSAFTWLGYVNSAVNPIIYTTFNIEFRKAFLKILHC
#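 In this primary screen, compounds producing a positive calcium signal within 180 s of addition to tetracycline-induced, force-coupled HEK293 Trex D2 cells are flagged; cells are dye-loaded with a no-wash calcium kit beforehand.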
# D2 antag = D2 dopamine receptor (human) antagonism; inhibition, % at 10 µM; 340,000 tested, 2% active; P14416; HEK293 TREx D2 cells, calcium flux, dopamine EC80; in the data active means inhibition above about 30%; inactive means below that, where a call was filed; further: 0% is about no effect
#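 Cells plated overnight at 30 C with tetracycline; no-wash calcium dye, 30–90 min RT; 10 s baseline; compound pinned; 180 s read; EC80 dopamine added; another 180 s read.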
# D2 PAM-1 = positively modulates the human D2 dopamine receptor allosterically. HEK293 T-REx D2, calcium flux, EC20 dopamine potentiation. potentiation, % at 10 µM. 340,000 tested, 0.34% active. P14416. AID 485347;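 active means potentiation over 3 SD above the plate norm, cut at about 30% in these data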; further: 0% is about no effect
#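 Potentiation of an EC20 dopamine calcium response is measured in a force-coupled, tetracycline-inducible Hek293 Trex D2 line. Compound-only kinetic reads over 180 s flag agonists before dopamine addition.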
# D2 PAM-2 = positive allosteric modulators of human D2 dopamine receptor | P14416 | DiscoveRx D2 beta-arrestin cells, luminescence, 90 min; 100% = 57 uM dopamine signal | potentiation, % (no concentration beside the values) | 360,000 tested, 0.23% active | AID 624464; in the data active means potentiation above about 50%
#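 PathHunter beta-arrestin assay in DiscoveRx D2 cells. Compounds were added with an EC20 of dopamine (50 nM final) for 90 min at 37 deg C. Luminescence was read 1 h after detection reagent, with 57 uM dopamine as the EC100 control.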
# D2 ag-2 = activates the human D2 dopamine receptor. 360,000 tested, 0.084% active. DiscoveRx PathHunter D2 beta-arrestin, luminescence, 90 min; 100% = 57 uM dopamine signal. AID 624465. P14416. activation, % (test concentration not listed); in the data active means activation above about 40%
#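 Agonist mode: compounds alone added to overnight-plated D2 PathHunter cells for 90 min at 37 C, with 57 uM final dopamine (EC100) defining full response. Beta-arrestin recruitment detected by chemiluminescent reagent, read after 1 h at ambient temperature.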
# * hit, by the source's call; ? = inconclusive; nt = not tested or not shown. An excerpt weighted towards active compounds, which were near 2.4% of everything screened.
SMILES,D2 ag-1,D2 antag,D2 PAM-1,D2 PAM-2,D2 ag-2
O=C(CCc1nc2ccccc2c(=O)[nH]1)Nc1ccc(N2CCCCC2)cc1,-5,77*,-3,-10,1
COc1ccc(Cl)cc1-n1nnc(-c2nsc(NC(=O)c3ccccc3Cl)n2)c1C,-1,nt,nt,nt,nt
Cc1cn(C)c(CC(=O)NCc2cccc(Cl)c2)c1C(=O)O,1,nt,16,nt,nt
c1ccc(COc2ccc(OCCCCN3CCCCC3)cc2)cc1,0,-15,-11,-44,4
NN=C1c2ccccc2C(=O)C1C(=O)C(c1ccccc1)c1ccccc1 (configuration not stated),nt,nt,nt,-34,-3
O=C1CCCN1Cc1ccccc1,0,30*,1,-6,-6
O=C(CNc1ccccc1)N/N=C/c1ccc2c(c1)OCO2,0,37*,-8,-10,0
CC(C)N(Cc1nc(-c2ccccc2)no1)C(=O)c1ccc2c(c1)OCO2,-3,31*,4,-8,1
CCOC(=O)/C=c1\s/c(=C\c2ccc3c(c2)OCCO3)c(=O)n1CC(=O)NCC1CCCO1 (configuration not stated),0,55*,-4,-8,-2
N/C(=N\c1nc2c(c(=O)[nH]1)CCC2)Nc1ccccc1,0,30*,-5,-1,2
CC(=O)Nc1cccc(NC(=O)CSc2nnc(Cc3cccn3C)n2-c2ccc(F)cc2)c1,-3,49*,-2,-19,-3
Cc1nnc(NC(=O)CSc2nnc(C(C)NC(=O)c3ccccc3F)n2C)s1 (configuration not stated),0,16,-10,-5,-2
CCOC(=O)CN1CC23C=CC(O2)C(C(=O)NC2CCCC2)C3C1=O (configuration not stated),-1,-7,45*,0,1
COc1ccc(CN2C(=O)C(NC(=O)c3ccccc3OC)(C(F)(F)F)N=C2c2ccccc2)cc1 (configuration not stated),0,nt,-11,nt,nt
O=C(Nc1ccc2nc(SCC(=O)N3CCCC3)sc2c1)c1cccc(F)c1,-1,nt,-6,nt,nt
COC(=O)CSc1nc2ccccc2nc1SCC(=O)OC,1,-7,31*,-12,0
Cc1[nH]c2ccccc2c1CCNS(=O)(=O)c1ccc(S(N)(=O)=O)cc1,6,55*,-16,-6,-4
COc1ccccc1N1CCN(Cc2cccc(OC)c2OC)CC1,-1,71*,-14,-45,-2
O=C1NC(=O)C(Nc2cccc3ccccc23)S1 (configuration not stated),-1,6,4,63*,3
CC(C)n1nnnc1SCC(=O)N1N=C(c2cccs2)CC1c1cccs1 (configuration not stated),0,39*,-16,25,3
CC(=O)c1cccc(OC(=O)Oc2cccc(C(C)=O)c2)c1,nt,nt,nt,0,0
Fc1ccc(CNc2cnccn2)cc1,0,-17,5,-4,-1
COc1ccc(Cl)cc1NC(=O)Cn1nc(Cc2ccncc2)c2ccccc2c1=O,0,nt,6,nt,nt
Cc1ccccc1S(=O)(=O)NC(=O)C1(C)CCN1C(=O)CC1CCCCC1 (configuration not stated),nt,nt,nt,1,-1
COc1ccccc1CCNS(=O)(=O)c1c(C)n(C)c(=O)n(C)c1=O,0,3,32*,-7,-6
SMILES,D2 ag-1,D2 antag,D2 PAM-1,D2 PAM-2,D2 ag-2
O=C(NCCCN1CCCCC1)c1ccc2c(c1)ncn2C1CCCC1,0,30*,-4,-25,-4
COc1ccc(N2CCC(CNS(=O)(=O)c3cccc(C(F)(F)F)c3)C2)cc1 (configuration not stated),4,38*,nt,-7,2
O=C(COC(=O)CCNS(=O)(=O)c1ccccc1)Nc1ccc(OC(F)F)cc1,0,50*,26,0,0
N#C/C(=C/c1ccc(-c2ccc(S(N)(=O)=O)cc2)o1)C(=O)Nc1ccccc1,-1,4,-7,-2,9
CC1(C(=O)Nc2ccc3c(c2)OCCO3)CCC(=O)N1C1CCN(Cc2ccccc2)CC1 (configuration not stated),nt,nt,nt,-5,-3
Cc1cc(=O)n2[nH]c(C)c(-c3ccc(Cl)cc3)c2n1,-2,46*,-26,-24,-1
CN(c1ccccc1)S(=O)(=O)c1cccc(NC(=O)CN2CCc3ccccc3C2)c1,28,33*,-13,16,?
Oc1ccc(Oc2ccc(Oc3ccc(O)cc3)cc2)cc1,1,10,10,3,6
Cc1c(C=O)c(=O)n(-c2ccccc2)n1-c1ccccc1,1,-6,17,-19,-5
CC(C)N(C(=O)N1CCN(c2ccnc3cc(Cl)ccc23)CC1)C(C)C,-1,31*,-8,12,3
O=C(Oc1ccc(Cl)c2cccnc12)N1CCCCC1,0,8,-2,-2,2
COc1ccc(S(=O)(=O)NC2CCSc3ccccc32)cc1NC(C)=O (configuration not stated),0,-2,16,-4,-1
CCc1cc(C(=O)Cc2cnn(-c3ccccc3)c2)c(O)cc1O,0,-12,4,2,0
CCOc1cc2[nH]c(=O)n(CCCCC(=O)N3CCN(c4cccc(Cl)c4)CC3)c(=O)c2cc1OCC,nt,nt,-10,nt,nt
CCOc1ccc2nc(NC(=O)c3nc(SC(C)C)ncc3Cl)sc2c1,nt,nt,6,nt,nt
COc1ccc(Nc2nc(N)nc(CSc3nc(C)cc(C)n3)n2)cc1,nt,nt,5,3,-4
COc1ccc(/C(N)=N/OC(=O)c2cccs2)cc1,1,2,3,7,9
CCN1C(=O)/C(=C/C=C2/Sc3ccc4ccccc4c3N2CCO)SC1=S,0,6,-1,-4,-2
CCOc1ccc(CNC(=O)c2ccc3c(c2)nc2n3CCC(C)C2)cc1OC (configuration not stated),nt,nt,18,nt,nt
C1COC(NC(C2CC2)C2CC2)=N1,2,36*,-4,-9,0
CC(=O)NCCC(=O)Nc1ncc(S(=O)(=O)c2ccc([N+](=O)[O-])cc2)s1,0,-19,7,52*,10
O=C(CNS(=O)(=O)c1ccccc1)OCC(=O)c1ccc(F)cc1,-2,-16,36*,-6,-4
COc1ccc(NC(=O)c2cc(S(=O)(=O)N3CCCC3)oc2C)cc1,-2,-14,31*,-15,-4
O=C(COC(=O)COc1ccccc1)Nc1ccc(Br)cc1F,nt,nt,nt,-6,-3
CCC(OC(=O)c1ccco1)C(=O)NCc1ccc(C)cc1 (configuration not stated),1,66*,-25,2,-2
CCOc1cc2c(cc1/C=C/c1noc(C)c1[N+](=O)[O-])OC(C)C2 (configuration not stated),64*,14,3,-6,-6
CCOC(=O)c1ccc(NC(=S)N(CCCN2CCCC2)Cc2cccs2)cc1,4,9,-16,-25,-5
Cn1nnnc1Sc1ccc([N+](=O)[O-])cc1Cl,1,-18,2,19,7

# Source: PubChem BioAssay (National Center for Advancing Translational Sciences (NCATS))
